In the antibiotic and cytotoxicity screens of Wong et al. (2023) one finds cytotoxicity call data, which are given here for 63 compounds.

Screen size: about 39,000 compounds; about 3,300 (8.5%) were called active. What follows is part of a selection rich in actives, with near analogues and random picks from the rest.

For the assay, the system named is HepG2. As to the kind of experiment: cytotoxicity call (relative viability < 0.9). As to conditions: 10 µM.
With `COc1ccccc1S(=O)(=O)N[C@H]1CC[C@@H](CCNC(=O)C2CC2)O[C@H]1CO`, the cytotoxicity call was “inactive”.

On to `CC(C)NC(=O)Nc1cccc2c1O[C@@H](CN(C)Cc1ccc(C(=O)O)cc1)[C@H](C)CN([C@H](C)CO)C2=O`, for which the cytotoxicity call is “inactive”.

With `C[C@@H]1CCCCO[C@H](CN(C)C(=O)Nc2cccc3ccccc23)[C@H](C)CN([C@@H](C)CO)C(=O)c2cc(NC(=O)Cc3ccccc3)ccc2O1`, the cytotoxicity call was “inactive”.

Take `COc1cc2c(N3CCN(C(=O)Nc4ccc(OC(C)C)cc4)CC3)ncnc2cc1OCCCN1CCCCC1`: the cytotoxicity call is “inactive”.

For `CN(C)CC#Cc1ccc([C@H]2[C@@H](CO)N3CCCCN(C(=O)CN(C)C)C[C@H]23)cc1`, the cytotoxicity call was “inactive”.

Consider `CCOC(=O)[C@H](Cc1ccccc1)NC(=O)Cn1cc(C(=O)NO)nn1`, for which the cytotoxicity call is “inactive”.

With `CN1CCN(C(=O)C[C@H]2CC[C@@H](NC(=O)c3ccc4c(c3)OCO4)[C@H](CO)O2)CC1`, the cytotoxicity call is “inactive”.

Turning to `Cc1ccc(S(=O)(=O)NCC[C@@H]2CC[C@H](NS(=O)(=O)c3ccccc3Cl)[C@@H](CO)O2)cc1`, the cytotoxicity call was “inactive”.

Turning to `O=C(C[C@H]1CC[C@H]2[C@@H](COC[C@H](O)CN2S(=O)(=O)c2cccc(F)c2)O1)NCCCN1CCOCC1`, the cytotoxicity call was “inactive”.

For the compound `C[C@H]1CN([C@@H](C)CO)C(=O)Cc2cc(NC(=O)Cc3cn(C)c4ccccc34)ccc2O[C@@H]1CN(C)S(C)(=O)=O`, the cytotoxicity call is “inactive”.

With `COc1ccc(NC(=O)Nc2ccc3c(c2)C(=O)N([C@H](C)CO)C[C@@H](C)[C@@H](CN(C)C(=O)Nc2ccc(C(F)(F)F)cc2)O3)cc1`, the cytotoxicity call is “inactive”.

Take `COc1ccc(C#Cc2ccc3c(c2)[C@]2(C(=O)N3)[C@H](c3ccc(OCCO)cc3)N3[C@H](c4ccccc4)[C@H](c4ccccc4)OC(=O)[C@H]3[C@@H]2C(=O)N2CCN(c3ncccn3)CC2)cc1`: the cytotoxicity call is “inactive”.

With `C[C@H](CO)N1C[C@H](C)[C@H](CN(C)Cc2ccc(-c3ccccc3)cc2)Oc2ccc(NC(=O)Nc3ccc4c(c3)OCO4)cc2C1=O`, the cytotoxicity call is “inactive”.

Consider `C[C@@H]1CN([C@H](C)CO)C(=O)c2cc(NC(=O)C3CCCCC3)ccc2O[C@H]1CN(C)C(=O)Nc1cccc2ccccc12`, for which the cytotoxicity call is “inactive”.

Consider `COCCOC(=O)N1C(=O)[C@@]2(c3cc(C#CC4=CCCCC4)ccc31)[C@H](C(=O)N1CCN(c3ncccn3)CC1)[C@H]1C(=O)O[C@H](c3ccccc3)[C@H](c3ccccc3)N1[C@@H]2c1ccc(O)cc1`, for which the cytotoxicity call was “inactive”.

As to `COc1ccc(NC(=O)Nc2ccc3c(c2)C(=O)N([C@H](C)CO)C[C@@H](C)[C@H](CN(C)Cc2ccc(C(F)(F)F)cc2)OCCCC[C@H](C)O3)cc1`, the cytotoxicity call was “inactive”.

For the compound `Clc1ccc(C(c2ccc(Cl)cc2)[n+]2ccn(C[C@@H](OCc3ccc(Cl)cc3Cl)c3ccc(Cl)cc3Cl)c2)cc1`, the cytotoxicity call is “active”.

`C[C@@H]1CN([C@@H](C)CO)S(=O)(=O)c2ccc(C#Cc3ccncc3)cc2O[C@H]1CN(C)S(=O)(=O)c1ccc(F)cc1`: the cytotoxicity call was “active”.

As for `COCC(=O)N(C)C[C@H]1Oc2cc(C#C[C@@H](C)O)ccc2S(=O)(=O)N([C@H](C)CO)C[C@@H]1C`, the cytotoxicity call is “inactive”.

As for `COc1ccc(S(=O)(=O)N2C[C@@H](O)COC[C@H]3O[C@H](CC(=O)NCCN4CCCCC4)CC[C@@H]32)cc1`, the cytotoxicity call is “inactive”.

For the compound `CCCC(=O)Nc1ccc2c(c1)C(=O)N(C)C[C@@H](OC)[C@H](C)CN(Cc1cc(-c3ccccc3)on1)[C@H](C)CO2`, the cytotoxicity call is “inactive”.

In the case of `COc1ccc(NC(=O)Nc2ccc3c(c2)C(=O)N([C@H](C)CO)C[C@H](C)[C@@H](CN(C)C(=O)Cc2ccccc2)OCCCC[C@@H](C)O3)cc1`, the cytotoxicity call is “inactive”.

Consider `N#Cc1c(-c2ccccc2)no[n+]1[O-]`, for which the cytotoxicity call was “inactive”.

For the compound `c1ccc(Nc2nc(-c3ccccc3)nc3ccccc23)cc1`, the cytotoxicity call was “inactive”.

Turning to `C[C@H]1CCCCO[C@@H](CN(C)Cc2ccc(C(F)(F)F)cc2)[C@@H](C)CN([C@@H](C)CO)C(=O)c2cc(NC(=O)c3ccccc3)ccc2O1`, the cytotoxicity call is “active”.

Regarding `COc1ccccc1-c1ccc2c(c1)O[C@@H](CN(C)C(=O)c1ccncc1)[C@@H](C)CN([C@@H](C)CO)S2(=O)=O`, the cytotoxicity call is “inactive”.

Consider `CC(C)NC(=O)N(C)C[C@@H]1Oc2ccc(NC(=O)Cn3cnnn3)cc2C(=O)N([C@H](C)CO)C[C@@H]1C`, for which the cytotoxicity call was “inactive”.

Regarding `Cc1ccc(S(=O)(=O)Nc2ccc3c(c2)CC(=O)N([C@H](C)CO)C[C@H](C)[C@H](CN(C)Cc2ccc(C(F)(F)F)cc2)O3)cc1`, the cytotoxicity call was “active”.

As to `CCCC(=O)Nc1ccc(-c2nc3cc(C(C)C)ccc3o2)cc1`, the cytotoxicity call is “inactive”.

On to `C[C@@H]1CN([C@H](C)CO)C(=O)Cc2cc(N(C)C)ccc2O[C@H]1CN(C)S(=O)(=O)c1ccc(Cl)cc1`, for which the cytotoxicity call is “inactive”.

For the compound `Cc1noc(C)c1NC(=O)Nc1ccc2c(c1)C(=O)N([C@H](C)CO)C[C@H](C)[C@@H](CN(C)S(=O)(=O)c1ccc(Cl)cc1)OCCCC[C@H](C)O2`, the cytotoxicity call is “inactive”.

In the case of `C=CCCC(=O)N(C)[C@H](C)[C@@H](OC(=O)[C@@H]1[C@@H]2C=C[C@]3(O2)[C@H](CN(CC=C)Cc2ccccc2)N(C(C)(C)C)C(=O)[C@@H]13)c1ccccc1`, the cytotoxicity call is “inactive”.

With `C[C@@H]1CN([C@H](C)CO)C(=O)Cc2cc(NC(=O)Cc3cn(C)c4ccccc34)ccc2O[C@@H]1CN(C)Cc1ccc(C(=O)Nc2ccccc2N)cc1`, the cytotoxicity call is “inactive”.

On to `C[C@@H]1CN([C@H](C)CO)C(=O)Cc2cc(NS(=O)(=O)c3cn(C)cn3)ccc2O[C@H]1CN(C)Cc1ccc(C(=O)Nc2ccccc2N)cc1`, for which the cytotoxicity call is “inactive”.

In the case of `COCCNC(=O)C[C@@H]1CC[C@@H]2[C@H](COC[C@@H](O)CN2S(=O)(=O)c2ccccc2C)O1`, the cytotoxicity call was “inactive”.

For the compound `COCC#Cc1ccc2c(c1)O[C@H](CN(C)S(=O)(=O)c1ccc(C)cc1)[C@@H](C)CN([C@@H](C)CO)S2(=O)=O`, the cytotoxicity call is “inactive”.

Regarding `CCS(=O)(=O)Nc1ccc2c(c1)C(=O)N(C)[C@@H]1CC[C@H](CC(=O)N[C@H]3CCN(Cc4ccccc4)C3)O[C@H]1CO2`, the cytotoxicity call is “inactive”.

On to `C[C@@H]1CCCCO[C@H](CN(C)S(=O)(=O)c2ccc(Cl)cc2)[C@H](C)CN([C@@H](C)CO)C(=O)c2cc(NS(=O)(=O)c3ccccc3)ccc2O1`, for which the cytotoxicity call was “inactive”.

In the case of `COC(=O)C[C@H]1CC[C@H]2[C@H](COc3ccc(NS(=O)(=O)c4ccccc4Cl)cc3C(=O)N2C)O1`, the cytotoxicity call was “inactive”.

Take `CN(C)CC(=O)N[C@H]1CC[C@@H](CCn2cc(CN(C)C)nn2)O[C@H]1CO`: the cytotoxicity call was “inactive”.

On to `COc1ccc(S(=O)(=O)N(C)C[C@@H]2OCCCC[C@H](C)Oc3ccc(NC(=O)c4ccccc4)cc3C(=O)N([C@H](C)CO)C[C@@H]2C)cc1`, for which the cytotoxicity call is “inactive”.

Take `C[C@H]1CN([C@@H](C)CO)C(=O)Cc2cc(NC(=O)Cc3ccccc3)ccc2O[C@H]1CN(C)Cc1ccc(Oc2ccccc2)cc1`: the cytotoxicity call was “active”.

As for `COC(=O)[C@H](Cc1ccccc1)N1CC(/C=C/C2CC2)=C[C@@H]1[C@@H](O)CCn1cc(-c2ccc(C(=O)NO)cc2)nn1`, the cytotoxicity call is “inactive”.

With `Cc1noc(C)c1S(=O)(=O)N(C)C[C@H]1Oc2ccc(NC(=O)Nc3ccccc3)cc2CC(=O)N([C@H](C)CO)C[C@@H]1C`, the cytotoxicity call is “inactive”.

With `C[C@@H]1CCCCO[C@@H](CN(C)S(=O)(=O)c2ccc(Cl)cc2)[C@@H](C)CN([C@H](C)CO)C(=O)c2cc(NC(=O)CCCCCC(=O)Nc3ccccc3N)ccc2O1`, the cytotoxicity call was “inactive”.

Consider `C[C@@H]1CCCCO[C@H](CN(C)Cc2ccc3c(c2)OCO3)[C@@H](C)CN([C@H](C)CO)C(=O)c2cc(NC(=O)Cc3ccccc3)ccc2O1`, for which the cytotoxicity call was “inactive”.

Regarding `C[C@@H]1CN([C@@H](C)CO)C(=O)c2cc(NS(=O)(=O)c3ccccc3)ccc2O[C@@H]1CN(C)Cc1ccc(Oc2ccccc2)cc1`, the cytotoxicity call is “active”.

As for `C[C@H](CO)N1C[C@H](C)[C@@H](CN(C)Cc2ccc(-c3ccccc3)cc2)Oc2ccc(NC(=O)Nc3ccc(F)cc3)cc2CC1=O`, the cytotoxicity call was “active”.

Consider `Cc1ccc(S(=O)(=O)N(C)C[C@@H]2Oc3cc(C#Cc4ccncc4)ccc3S(=O)(=O)N([C@@H](C)CO)C[C@H]2C)cc1`, for which the cytotoxicity call was “active”.

For `COc1ccc(CN(C)C[C@H]2OCCCC[C@@H](C)Oc3ccc(NC(=O)Nc4ccccc4)cc3C(=O)N([C@@H](C)CO)C[C@H]2C)cc1`, the cytotoxicity call was “active”.

For the compound `C[C@@H]1CCCCO[C@H](CN(C)Cc2ccc(C(=O)Nc3ccccc3N)cc2)[C@@H](C)CN([C@H](C)CO)C(=O)c2cc(NS(=O)(=O)c3ccccc3)ccc2O1`, the cytotoxicity call is “inactive”.

In the case of `COc1ccc(NC(=O)Nc2ccc3c(c2)C(=O)N([C@@H](C)CO)C[C@@H](C)[C@@H](CN(C)C(=O)C2CCCCC2)OCCCC[C@@H](C)O3)cc1`, the cytotoxicity call was “inactive”.

Turning to `C[C@@H]1CN([C@H](C)CO)C(=O)c2cc(NS(=O)(=O)c3cn(C)cn3)ccc2O[C@H]1CN(C)S(=O)(=O)c1cccs1`, the cytotoxicity call is “inactive”.

With `Brc1ccc2nc(N3CCCN(Cc4ccccc4)CC3)nc(NC3CCN(Cc4ccccc4)CC3)c2c1`, the cytotoxicity call was “active”.

For `O=C(Nn1cnnc1)c1ccccc1`, the cytotoxicity call is “inactive”.

For `O=C(C[C@H]1CC[C@H]2[C@@H](COC[C@H](O)CN2S(=O)(=O)c2ccc(Cl)cc2)O1)N[C@H]1CCN(Cc2ccccc2)C1`, the cytotoxicity call was “inactive”.

`O=C1CN(S(=O)(=O)Cc2ccccc2)C[C@H]2[C@@H](c3ccc(C#Cc4ccc(F)cc4)cc3)[C@H](CO)N12`: the cytotoxicity call was “inactive”.

Regarding `C[C@H]1CN([C@@H](C)CO)C(=O)c2cccc(NC(=O)Nc3cccc4ccccc34)c2O[C@H]1CN(C)C(=O)Nc1ccc(C(F)(F)F)cc1`, the cytotoxicity call was “active”.

As for `O[C@@H]1[C@@H](O)[C@H](OC/C=C/c2ccccc2)O[C@H](CO[C@@H]2OC[C@@H](O)[C@@H](O)[C@@H]2O)[C@H]1O`, the cytotoxicity call is “inactive”.

For the compound `NC1CCN(C(=O)NC2CCCCC2)CC1`, the cytotoxicity call was “inactive”.

Consider `C[C@@H]1CCCCO[C@@H](CN(C)C(=O)Nc2ccccc2)[C@@H](C)CN([C@@H](C)CO)C(=O)c2cc(NC(=O)Nc3ccc(C(F)(F)F)cc3)ccc2O1`, for which the cytotoxicity call was “active”.

Take `C[C@@H]1CN([C@H](C)CO)C(=O)c2cc(NS(=O)(=O)c3cccs3)ccc2O[C@@H](C)CCCCO[C@H]1CN(C)Cc1ccc2c(c1)OCO2`: the cytotoxicity call is “inactive”.

Regarding `C[C@@H]1CCCCO[C@@H](CN(C)C(=O)c2ccccc2)[C@@H](C)CN([C@H](C)CO)C(=O)c2cc(NC(=O)Nc3cccc4ccccc34)ccc2O1`, the cytotoxicity call was “inactive”.
